Records with an inconclusive call do not appear. Entries that show only a call come without a potency. Unmarked numbers belong to inactive results. The source made the active and inactive calls. Unless noted, the call rests on the fitted dose curve; in most records, active means well fitted curve in the direction sought with a large enough effect in the repeat runs; inconclusive means weak or mixed curves; inactive means no such curve, though single readings can be large; an effect the other way counts as inactive or inconclusive.
Columns and labels:
[1] = biological target: Aryl hydrocarbon receptor (Homo sapiens) (UniProt P35869); assay: qHTS assay to identify small molecule that activate the aryl hydrocarbon receptor (AhR) signaling pathway (AID 743085); further: nearly all actives have a fitted effect of over 15% in size; further: potency means the concentration at half of the fitted maximal effect;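 on activation: HG2L7.5c1 human HepG2 liver cells with stably integrated DRE-driven firefly reporter; series mostly up to about 70 µM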
Chain of Aryl hydrocarbon receptor (Homo sapiens) (P35869 whole entry, looked up): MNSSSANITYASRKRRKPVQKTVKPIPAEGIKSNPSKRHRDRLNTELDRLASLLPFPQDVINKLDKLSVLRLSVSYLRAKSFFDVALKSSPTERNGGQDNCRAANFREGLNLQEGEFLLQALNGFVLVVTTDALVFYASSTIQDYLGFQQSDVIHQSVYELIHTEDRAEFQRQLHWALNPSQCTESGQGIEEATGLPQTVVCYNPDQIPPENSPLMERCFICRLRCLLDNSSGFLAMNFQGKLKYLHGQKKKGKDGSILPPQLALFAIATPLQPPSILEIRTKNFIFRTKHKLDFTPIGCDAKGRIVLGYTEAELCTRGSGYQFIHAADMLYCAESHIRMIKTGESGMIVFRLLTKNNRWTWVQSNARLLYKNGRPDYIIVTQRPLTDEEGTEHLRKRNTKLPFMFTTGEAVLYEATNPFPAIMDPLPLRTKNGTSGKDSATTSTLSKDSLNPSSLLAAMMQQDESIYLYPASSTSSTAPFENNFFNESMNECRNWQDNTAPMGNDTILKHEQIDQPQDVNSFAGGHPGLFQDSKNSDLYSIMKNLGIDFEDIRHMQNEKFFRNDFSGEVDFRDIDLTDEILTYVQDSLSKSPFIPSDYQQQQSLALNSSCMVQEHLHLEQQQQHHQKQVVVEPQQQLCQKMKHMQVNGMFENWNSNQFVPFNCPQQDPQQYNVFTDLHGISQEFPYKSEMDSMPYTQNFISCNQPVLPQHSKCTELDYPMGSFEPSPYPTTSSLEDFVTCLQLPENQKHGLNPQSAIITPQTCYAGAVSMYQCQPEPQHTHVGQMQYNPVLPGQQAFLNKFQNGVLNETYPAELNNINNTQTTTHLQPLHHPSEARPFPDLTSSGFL
Summary of the method: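 HepG2 cells (HG2L7.5c1) stably carrying a firefly luciferase reporter driven by 20 dioxin responsive elements were exposed to compound for 24 h at 37C after a 5 h settling period; luminescence rise (ONE-Glo) indicated activation.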

[2] = qHTS assay to identify small molecule that activate the aryl hydrocarbon receptor (AhR) signaling pathway - cell viability counter screen (AID 743086); further: nearly all actives have a fitted effect of over 45% in size; further: potency means the concentration at half of the fitted maximal effect
Summary of the method: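 Cytotoxicity counter screen: CellTiter-Fluor signal (30 min, 37 C) in 4000 HepG2 cells/well carrying the DRE-luciferase reporter, following 24 h compound exposure at 37 C.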

[3] = biological target: Peroxisome proliferator-activated receptor gamma (Homo sapiens) (UniProt P37231); assay: qHTS assay to identify small molecule agonists of the peroxisome proliferator-activated receptor gamma (PPARg) signaling pathway (AID 743094; active means well fitted activation curve with a large enough effect in the signal ratio in the repeat runs, not every such curve was filed as active; the % refers to the signal ratio)
Chain of Peroxisome proliferator-activated receptor gamma (Homo sapiens) (P37231 whole entry, looked up): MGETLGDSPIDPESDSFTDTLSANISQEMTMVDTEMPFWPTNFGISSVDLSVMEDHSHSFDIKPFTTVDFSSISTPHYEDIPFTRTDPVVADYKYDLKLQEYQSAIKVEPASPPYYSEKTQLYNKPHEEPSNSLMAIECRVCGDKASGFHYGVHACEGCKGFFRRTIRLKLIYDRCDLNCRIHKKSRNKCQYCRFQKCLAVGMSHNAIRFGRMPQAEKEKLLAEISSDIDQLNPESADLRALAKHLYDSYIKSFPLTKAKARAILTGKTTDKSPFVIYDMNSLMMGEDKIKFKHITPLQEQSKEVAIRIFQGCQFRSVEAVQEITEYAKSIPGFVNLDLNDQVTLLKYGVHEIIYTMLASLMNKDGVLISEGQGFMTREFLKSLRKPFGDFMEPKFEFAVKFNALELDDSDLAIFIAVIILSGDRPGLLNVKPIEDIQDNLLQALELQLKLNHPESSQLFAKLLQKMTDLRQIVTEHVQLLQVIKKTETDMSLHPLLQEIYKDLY
Summary of the method: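 Cells from the PPARg UAS-bla HEK293H line are plated and incubated 5 h at 37C. Compounds in DMSO are pinned in and left 17 h at 37C. LiveBLAzer B/G substrate is then added for 1 h at room temperature before fluorescence is measured.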

[4] = qHTS assay for small molecule agonists of the antioxidant response element (ARE) signaling pathway - cell viability counter screen (AID 743203; calls by dose curve; further: nearly all actives have a fitted effect of over 55% in size; further: potency means the concentration at half of the fitted maximal effect)
Summary of the method: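 Cytotoxicity was tested in parallel with the ARE reporter screen. ARE-bla HepG2 cells were exposed to compounds for 16 hrs, and viability was taken from CellTiter-Glo luminescence.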

[5] = qHTS assay for small molecule activators of the heat shock response signaling pathway - cell viability counter screen (AID 743209); further: nearly all actives have a fitted effect of over 50% in size; further: potency means the concentration at half of the fitted maximal effect
Summary of the method: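 Cytotoxicity counter screen run in parallel with the HSE beta-lactamase reporter, using the same wells. HeLa HSE-bla cells received compound for 5 h at 37 C; ATP-based CellTiter-Glo luminescence was measured after 30 min at room temperature.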

[6] = qHTS assay to identify small molecule agonists of the peroxisome proliferator-activated receptor delta (PPARd) signaling pathway - cell viability counter screen (AID 743211); further: nearly all actives have a fitted effect of over 55% in size; further: potency means the concentration at half of the fitted maximal effect
Summary of the method: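 PPARd-bla HEK293H cells (UAS-beta-lactamase reporter) were treated with compounds for 17 h at 37 C. Viability was then read in the same wells by CellTiter-Glo luminescence after 30 min at room temperature.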

[7] = biological target: Peroxisome proliferator-activated receptor gamma (Homo sapiens) (UniProt P37231); assay: qHTS assay to identify small molecule antagonists of the peroxisome proliferator-activated receptor gamma (PPARg) signaling pathway (AID 743191; calls by dose curve; further: series mostly up to about 63 µM; nearly all actives have a fitted effect of over 30% in size)
Summary of the method: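 Beta-lactamase reporter under UAS control in HEK293H PPARg-bla cells; compound treatment 17 h at 37C. Read-out: fluorescence intensity after 1 h room-temperature incubation with LiveBLAzer B/G FRET substrate.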

[8] = qHTS assay to identify small molecule antagonists of the peroxisome proliferator-activated receptor gamma (PPARg) signaling pathway - cell viability counter screen (AID 743194); further: nearly all actives have a fitted effect of over 55% in size; further: potency means the concentration at half of the fitted maximal effect
Summary of the method: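 Viability was measured as CellTiter-Glo luminescence in GeneBLAzer PPARg UAS-bla HEK293H cells. These cells had been exposed 17 h at 37 C to compounds together with rosiglitazone at 50 nM final, with the beta-lactamase readout taken in the same wells.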

[9] = qHTS assay for small molecule agonists of the antioxidant response element (ARE) signaling pathway (AID 743202; active means well fitted activation curve with a large enough effect in the signal ratio in the repeat runs, not every such curve was filed as active; the % refers to the signal ratio; further: potency means the concentration at half of the fitted maximal effect)
Summary of the method: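 After 16 hours of compound treatment at 37 C, HepG2 cells with a stably integrated ARE-driven beta-lactamase reporter were loaded 2 hours at room temperature with LiveBLAzer B/G FRET substrate and fluorescence intensity measured.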

[10] = qHTS assay for small molecule activators of the heat shock response signaling pathway (AID 743210; active means well fitted activation curve with a large enough effect in the signal ratio in the repeat runs, with a control signal flat, not every such curve was filed as active; the % refers to the signal ratio; further: series mostly up to about 63 µM)
Summary of the method: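 Compound exposure lasted 5 h at 37 C in HeLa cells carrying a heat-shock-element-driven beta-lactamase reporter. Read-out: fluorescence intensity after 2.5 h room-temperature loading with LiveBLAzer B/G FRET substrate.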

SMILES	Potency [1]	Potency [2]	outcome [3]	Potency [4]	Potency [5]	Potency [6]	Potency [7]	Potency [8]	Potency [9]	Potency [10]
c1ccc(CCCc2ccncc2)cc1	inactive	inactive	inactive	inactive	inactive	inactive	–	–	–	–
CC(=O)OCCC1CCCCC1	inactive	–	inactive	inactive	inactive	inactive	inactive	inactive	inactive	inactive
CCN(CC)C(=O)/C(C#N)=C/c1cc(O)c(O)c([N+](=O)[O-])c1	inactive	inactive	–	inactive	inactive	inactive	–	inactive	–	–
CNC1CCCN(c2c(F)cc3c(=O)c(C(=O)O)cn(C4CC4)c3c2OC)C1 (configuration not stated)	inactive	–	inactive	inactive	inactive	inactive	inactive	–	inactive	inactive
CC(C(=O)O)c1ccc(C(=O)c2cccs2)cc1 (configuration not stated)	inactive	inactive	–	inactive	inactive	inactive	–	inactive	inactive	inactive
O=NN(CCCl)C(=O)NCCCl	inactive	–	inactive	inactive	inactive	inactive	inactive	–	–	inactive
CC(C)C(=O)OCCOc1ccccc1	inactive	–	inactive	inactive	inactive	inactive	inactive	inactive	inactive	inactive
CCSC(=O)N(CC)CC	inactive	inactive	inactive	inactive	inactive	inactive	–	–	–	inactive
Nc1ccc(F)cc1	inactive	–	inactive	inactive	inactive	inactive	–	inactive	inactive	inactive
CCCCC(CC)COS(=O)(=O)O (configuration not stated)	inactive	inactive	–	inactive	inactive	–	–	inactive	–	inactive
CC1=CC[C@@]23C[C@@H]1C(C)(C)[C@@H]2CC[C@H]3C	inactive	–	inactive	inactive	inactive	inactive	inactive	–	inactive	inactive
O=C(c1ccccc1)C1CCC1	inactive	–	inactive	inactive	inactive	inactive	inactive	inactive	inactive	–
CC(C)(C)NCC(O)COc1cccc2c1C[C@H](O)[C@H](O)C2 (some centres not stated)	inactive	–	inactive	inactive	inactive	inactive	–	inactive	inactive	inactive
Cc1ccc2c(c1)CCCN2	61.1 µM (active)	–	inactive	inactive	inactive	inactive	–	inactive	inactive	inactive
Cc1ccc(N(CCO)CCO)cc1	inactive	inactive	inactive	inactive	inactive	inactive	–	–	–	inactive
O=C(O)c1cccc(C[C@@H]2COc3ccc(OCc4nc5cc(F)ccc5s4)cc3[C@@H]2O)c1	inactive	inactive	–	–	inactive	inactive	–	–	–	inactive
COC(OC)OC	inactive	inactive	–	inactive	inactive	inactive	–	inactive	inactive	inactive
CCOC(=O)C(C)O (configuration not stated)	inactive	inactive	–	inactive	inactive	inactive	–	inactive	inactive	inactive
CC(C)Cc1ccc(CC(=O)O)cc1	inactive	inactive	–	inactive	–	inactive	–	–	inactive	–
O[C@@H](CNC[C@H](O)[C@H]1CCc2cc(F)ccc2O1)[C@@H]1CCc2cc(F)ccc2O1	inactive	26.6 µM (active)	–	21.1 µM (active)	inactive	23.7 µM (active)	–	29.8 µM (active)	–	inactive
CCCCCCCCCCCC(=O)OCC(O)CO (configuration not stated)	inactive	inactive	–	inactive	–	–	–	inactive	inactive	–
CC/C=C\C/C=C\C/C=C\CCCCCCCC(=O)OCC	inactive	inactive	–	inactive	inactive	inactive	–	inactive	–	–
CC1CCCC(=O)C1=O (configuration not stated)	inactive	–	inactive	inactive	inactive	inactive	inactive	–	inactive	inactive
CC(=O)NNC(C)=O	inactive	inactive	–	inactive	inactive	inactive	–	–	inactive	–
CN1C(CSCC(F)(F)F)Nc2cc(Cl)c(S(N)(=O)=O)cc2S1(=O)=O (configuration not stated)	inactive	–	inactive	inactive	inactive	inactive	inactive	inactive	–	inactive
O=C(NS(=O)(=O)/C=C/c1ccccc1)c1ccc(F)cc1Cl	inactive	inactive	–	inactive	inactive	inactive	–	inactive	–	inactive

SMILES	Potency [1]	Potency [2]	outcome [3]	Potency [4]	Potency [5]	Potency [6]	Potency [7]	Potency [8]	Potency [9]	Potency [10]
CCCC(=O)OC(=O)CCC	inactive	inactive	inactive	inactive	inactive	inactive	–	–	–	inactive
C[C@H](CS)C(=O)N1CCC[C@H]1C(=O)O	inactive	inactive	–	inactive	inactive	inactive	–	–	inactive	inactive
COc1cc(NCc2ccc3nc(N)nc(N)c3c2C)cc(OC)c1OC	29.8 µM (active)	29.8 µM (active)	–	0.0376 µM (active)	inactive	–	–	–	–	inactive
O=C(O)CCCc1c[nH]c2ccccc12	inactive	–	inactive	inactive	inactive	inactive	inactive	–	inactive	inactive
CCCCCCCCCCCSCC(=O)O	inactive	inactive	–	inactive	49 µM (active)	15.5 µM (active)	–	inactive	–	–
CCN(CC)CCOc1ccccc1C(=O)CCc1ccccc1	inactive	inactive	–	inactive	inactive	–	–	inactive	–	inactive
CC(C)(C)C(O)/C=C/c1ccc2c(c1)OCO2 (configuration not stated)	11.9 µM (active)	–	inactive	inactive	inactive	inactive	inactive	–	–	inactive
O=C(CCS)OCC(COC(=O)CCS)(COC(=O)CCS)COC(=O)CCS	inactive	inactive	inactive	–	–	inactive	–	–	–	–
CSCC[C@H](NC(=O)[C@H](Cc1c[nH]c2ccccc12)NC(=O)CCNC(=O)OC(C)(C)C)C(=O)N[C@@H](CC(=O)O)C(=O)N[C@@H](Cc1ccccc1)C(N)=O	–	inactive	inactive	–	inactive	inactive	inactive	inactive	inactive	inactive
CCO[Si](C)(CCCOCC1CO1)OCC (configuration not stated)	inactive	–	inactive	inactive	inactive	–	–	–	–	–
O=C1c2ccccc2C(=O)c2c(O)ccc(O)c21	7.7 µM (active)	–	–	–	inactive	inactive	inactive	–	2.73 µM (active)	inactive
N[C@@H](Cc1cc(I)c(O)c(I)c1)C(=O)O	inactive	–	inactive	inactive	inactive	inactive	–	inactive	inactive	inactive
CCN(CC)CCNC(=O)c1cc(Cl)c(N)cc1OC	inactive	–	–	inactive	inactive	inactive	–	inactive	inactive	inactive
COc1ccc(N)c([N+](=O)[O-])c1	inactive	–	inactive	inactive	inactive	inactive	–	–	inactive	inactive
Cc1cc(CCC(=O)OCCOCCOCCOC(=O)CCc2cc(C)c(O)c(C(C)(C)C)c2)cc(C(C)(C)C)c1O	inactive	–	inactive	inactive	inactive	inactive	–	inactive	inactive	inactive
CN(C)CC/C=C1\c2ccccc2Sc2ccc(Cl)cc21	inactive	–	inactive	–	inactive	29.8 µM (active)	–	–	–	inactive
CC(C)(O)c1coc(S(=O)(=O)NC(=O)Nc2c3c(cc4c2CCC4)CCC3)c1	–	inactive	inactive	inactive	inactive	inactive	inactive	inactive	inactive	inactive
COc1ccc(-c2cc(=S)ss2)cc1	29.8 µM (active)	–	–	inactive	inactive	inactive	–	–	13.3 µM (active)	–
O=[N+]([O-])C1(Br)COCOC1	inactive	–	inactive	–	49 µM (active)	–	–	–	–	–
Nc1ccc(S(=O)(=O)NCc2ccccc2)cc1	–	inactive	inactive	inactive	inactive	inactive	inactive	inactive	inactive	inactive
Cc1ccc2nc(N)[nH]c(=O)c2c1Sc1ccncc1	13.3 µM (active)	–	–	inactive	inactive	inactive	–	inactive	–	inactive
C=C(C)C(=O)OCCC(F)(F)C(F)(F)C(F)(F)C(F)(F)C(F)(F)C(F)(F)F	inactive	–	inactive	inactive	inactive	inactive	–	inactive	inactive	inactive
CCCCCCCCCCCCCCCCCC(=O)OCC(CC)CCCC (configuration not stated)	inactive	–	inactive	inactive	inactive	inactive	–	inactive	–	inactive
CCCCCCC(O)CCOC(C)=O (configuration not stated)	inactive	–	inactive	inactive	inactive	–	–	–	inactive	inactive
CCOC(=O)c1c(N)sc2c1CCN(Cc1ccccc1)C2	–	inactive	inactive	inactive	inactive	–	inactive	inactive	–	inactive
COC(CC(C)CCCC(C)(C)O)OC (configuration not stated)	inactive	–	inactive	inactive	inactive	inactive	–	inactive	inactive	inactive
